# Measurements from PubChem BioAssay AID488832 (National Center for Advancing Translational Sciences (NCATS), 2010).
# Inconclusive results are not listed. Calls of active or inactive are those of the source. Calls come from the whole dose curve; as a rule, active = well fitted activation curve with a large enough effect; inconclusive = small, poorly fitted or top-dose-only effect; inactive = no such curve, though single readings can be large or run the other way.
# Assay: Confirmation Concentration-Response Assay for Enhancers of SMN2 Splice Variant Expression for Further Probe SAR
# Settings: HEK293 SMN2 exon7-luciferase splicing reporter, luminescence, 30-36 h; series mostly up to 46.1 µM; activity, positive = activation: at the top concentration
# From the text: NIH Chemical Genomics Center [NCGC] NIH Molecular Libraries Probe Production centers Network [MLPCN] MLPCN Grant: R03 MH084179-01 Assay Submitter (PI): Elliot Androphy NCGC Assay Overview: Spinal muscular atrophy (SMA) is caused by insufficient levels of the survival motor neuron protein SMN. The SMN locus on chromosome 5q13 contains two inverted copies of SMN called SMN1 and SMN2 which are 99% identical at the amino acid level. SMN1 is a fully functional protein and SMN2 skips exon 7 90% of the time. Skipping of exon 7 produces non-functional protein product. 10% of the SMN2 protein includes exon 7 and is fully functional. In the SMA disease state, mutations in the SMN1 locus are the cause of the disease state. Because only 10% of SMN2 is of the fully functional form, it is not sufficient to overcome the deficiency produced by the loss of the SMN1 product. A therapy that either increase the amount of SMN2 product made or to increase the inclusion of exon 7 has been proposed for the treatment of SMA. We have designed an assay to identify small molecules that can increase the amount of functional SMN2 product by appending a luciferase reporter gene after the native SMN2 gene, such that inclusion of exon 7 in the expressed product places the luciferase sequence in frame, thus generating functional luciferase enzyme.
# NCGC Assay Protocol Summary: This screen utilizes a luciferase reporter gene assay, combining the promoter with the major portion of the native SMN2 cDNA (exons 1 -7, intron 8 , exon 8 fused to luciferase) stably expressed in HEK293 cells. Compounds that increase luciferase signal presumably enhance expression of the functional SMN2 splice variant. Passaging media contained DMEM w/ glutamax (+phenol red) 10% FCS, 1x pen/strep, 200 ug/ml hygro, 1x sodium pyruvate. Assay media contained DMEM w/ glutamax (-phenol red) 10% FCS, 1x pen strep, 1x pyruvate Sequence, Parameter, Value, Description (1) Cells, 5 uL, 2000 cells/well, 1536 TC treated White solid bottom plate (2) Time, 10-12 hours, 37C 5% CO2 (3) Compound, 23 nl, MLSMR Library (4) Control Compound, 23 nL, Sodium butyrate st 4.5mM (final) conc (5) Time, 30-36 hours, 37C 5% CO2 (6) Reagent, 3 ul, One Glo (TM) from Promega (7) Time, 5-15 minutes, Room temp (8) Detector, Viewlux: luminescent read, 60 second integration, high speed 2x binning Keywords: Spinal muscular atrophy, SMA, SMN2, high throughput screening, MLSMR, MLPCN, NIH Roadmap, qHTS and NCGC
Structure (SMILES),"activity, positive = activation",Potency
CS(=O)(=O)c1ccc(-c2csc(N3CCC(C(N)=O)CC3)n2)cc1,-5% (inactive),
NC(=O)C1CCN(c2ncc(-c3cccc(F)c3)s2)CC1,,1940 nM (active)
NC(=O)C1CCN(c2nc(-c3ccc([N+](=O)[O-])cc3)cs2)CC1,,5470 nM (active)
NC(=O)C1CCN(c2ncc(Br)s2)CC1,-13% (inactive),
NC(=O)C1CCN(c2nccc(-c3ccc4c(c3)OCCCO4)n2)CC1,,1540 nM (active)
CCOc1ccc(-c2csc(N3CCC(C(N)=O)CC3)n2)cc1,,3070 nM (active)
NC(=O)C1CCN(c2ncc(-c3cccc(N4CCCC4)c3)s2)CC1,,345 nM (active)
O=C(c1ccco1)N1CCN(c2nc(-c3ccc(Br)cc3)cs2)CC1,-35.5% (inactive),
NC(=O)C1CCN(c2ncc(-c3ccc(Br)cc3)s2)CC1,,218 nM (active)
O=C(O)C1CCN(c2nc(-c3ccc(Br)cc3)cs2)CC1,,2440 nM (active)
c1c[nH]c(C2CCN(c3ncc(-c4ccc5c(c4)OCCCO5)s3)CC2)n1,,2180 nM (active)
CC(=O)C1CCN(c2ncc(-c3ccc4c(c3)OCCCO4)s2)CC1,-9.36% (inactive),
COc1ccccc1-c1csc(N2CCC(C(N)=O)CC2)n1,-17.9% (inactive),
CN(C)c1cccc(-c2nc(N3CCC(C(N)=O)CC3)ncc2F)c1,,345 nM (active)
CC(C)Oc1cccc(-c2csc(N3CCC(C(N)=O)CC3)n2)c1,,688 nM (active)
Brc1ccc(-c2csc(N3CCC(c4nn[nH]n4)CC3)n2)cc1,,17300 nM (active)
CC(=O)C1CCN(c2ncc(-c3cccc(N(C)C)c3)s2)CC1,,2740 nM (active)
NC(=O)C1CCN(c2nc(-c3ccc(OC(F)(F)F)cc3)cs2)CC1,,3070 nM (active)
NC(=O)C1CCN(c2nnc(-c3ccc4c(c3)OCCCO4)s2)CC1,,97.2 nM (active)
COc1cccc(-c2csc(N3CCC(C(N)=O)CC3)n2)c1,,1090 nM (active)

Structure (SMILES),"activity, positive = activation",Potency
CNC(=O)C1CCN(c2nc(-c3ccc(Br)cc3)cs2)CC1,,4870 nM (active)
CC(C)Oc1cccc(-c2ccnc(N3CCC(C(N)=O)CC3)n2)c1,,154 nM (active)
NC(=O)C1CCN(c2cc(-c3ccc4c(c3)OCCCO4)ncn2)CC1,,6140 nM (active)
NC(=O)C1CCN(c2nc(-c3ccc4c(c3)OCO4)cs2)CC1,,1370 nM (active)
CN(C)c1cccc(-c2cnc(N3CCC(C(N)=O)CC3)s2)c1,,24.4 nM (active)
CN(C)c1cccc(-c2ncc(F)c(N3CCC(C(N)=O)CC3)n2)c1,,2440 nM (active)
NC(=O)C1CCN(c2ncc(-c3cccc(N4CCOCC4)c3)s2)CC1,,1940 nM (active)
CCOC(=O)C1CCN(c2nc(-c3ccc(Br)cc3)cs2)CC1,,4870 nM (active)
NC(=O)C1CCN(c2ncc(-c3cccc(N4CCCCC4)c3)s2)CC1,,1090 nM (active)
CN(C)c1cccc(-c2cnc(N3CCC(C(N)=O)CC3)nc2)c1,,547 nM (active)
NC(=O)C1CCN(c2nccc(-c3ccc4c(c3)OCCO4)n2)CC1,,1090 nM (active)
NC(=O)C1CCN(c2nc(-c3ccc(N)cc3)cs2)CC1,4.35% (inactive),
CC(C)(C)c1ccc(-c2csc(N3CCC(C(N)=O)CC3)n2)cc1,,2740 nM (active)
NC(=O)C1CCN(c2nc(-c3ccc4c(c3)CCO4)cs2)CC1,,12200 nM (active)
NC(=O)C1CCN(c2ncc(-c3ccc4c(c3)OC(F)(F)O4)s2)CC1,,194 nM (active)
Cc1cnc(N2CCC(C(N)=O)CC2)nc1-c1cccc(N(C)C)c1,7.67% (inactive),
CN(C)c1cccc(-c2nccc(N3CCC(C(N)=O)CC3)n2)c1,,12200 nM (active)
NC(=O)C1CCN(c2ncc(-c3ccc4c(c3)OCCO4)s2)CC1,,86.7 nM (active)
O=C(Nc1ccccc1)C1CCN(c2nc(-c3ccc(Br)cc3)cs2)CC1,,1540 nM (active)
CS(=O)(=O)N1CCN(c2nc(-c3ccc(Br)cc3)cs2)CC1,-26.1% (inactive),
